E-sel TNF inh – blocks E-selectin expression induced by TNF alpha. HUVEC TNFa-induced E-selectin immunofluorescence, high content. inhibition, % at 2 µM. 120,000 tested, 0.71% active;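 active = inhibition above the batch mean plus 3 SD, and confirmed as a hit on visual image review, cut at about 43% in these data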
CYP2C19 inhib – blocks human cytochrome P450 2C19; P33261; CYP2C19 Supersomes, luciferin-H EGE luminescence, 30 min; inhibition, % at 5 µM; 96,000 tested, 21% active;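 active = CYP2C19 inhibition above a set limit at 5 µM in the primary screen, cut at about 50% in these data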
CYP2C19 activ – cytochrome P450 2C19 (human) activation; recombinant CYP2C19, luciferin-H EGE luminescence; active compounds read high; 0 = fully inhibited enzyme, 1 = untreated enzyme; activation factor at 5 µM; AID 1025; P33261; 96,000 tested, under 10 active;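 active = activation factor of at least 2 at 5 µM in the primary screen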
F-actin modifier – modifiers of cytoskeleton assembly; HUVEC TNFa F-actin phalloidin imaging, high content; inhibition, % at 2 µM; 91,000 tested, 0.18% active;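 active = inhibition above the batch mean plus 3 SD and confirmed as a hit by visual image inspection, cut at about 30% in these data, passing the limit was not always enough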
CYP2C9 inh – blocks human cytochrome P450 2C9; P11712; CYP2C9 Supersomes, luciferin-H conversion, luminescence; inhibition, % at 5 µM; 96,000 tested, 20% active; AID 777;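 active = blocking of liver enzyme CYP2C9 beyond about 50% at 5 µM, limit read from the data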
Target sequence (P11712 whole entry, looked up): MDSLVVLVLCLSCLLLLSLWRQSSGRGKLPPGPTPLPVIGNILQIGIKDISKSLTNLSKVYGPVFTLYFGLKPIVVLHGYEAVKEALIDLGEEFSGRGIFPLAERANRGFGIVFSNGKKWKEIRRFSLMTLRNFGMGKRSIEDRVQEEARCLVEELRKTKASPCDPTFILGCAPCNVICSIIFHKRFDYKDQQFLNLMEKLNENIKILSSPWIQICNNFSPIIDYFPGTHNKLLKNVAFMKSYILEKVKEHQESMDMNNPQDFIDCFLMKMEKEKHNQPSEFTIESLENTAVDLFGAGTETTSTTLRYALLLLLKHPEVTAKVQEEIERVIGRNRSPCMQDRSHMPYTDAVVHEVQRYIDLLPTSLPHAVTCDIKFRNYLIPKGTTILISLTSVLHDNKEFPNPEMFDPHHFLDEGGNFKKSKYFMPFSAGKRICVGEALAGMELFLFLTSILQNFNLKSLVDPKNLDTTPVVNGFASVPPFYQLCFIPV
CYP2C9 activ – activators of human CYP2C9; P11712; recombinant CYP2C9, luciferin-H conversion, luminescence; active compounds read high; factor 1 = untreated enzyme, 0 = blocked; activation factor at 5 µM; 96,000 tested, 1.4% active; AID 1024;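 active = activation factor of 2 or more for CYP2C9 at a 5 µM dose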
Of the large screens only hits and unclear results are named; the others gave an inactive call. The list is not random: actives were taken first. Their share in the collection is about 22%.

COc1ccc(N(C(=O)C(C)C)S(=O)(=O)c2ccc(Cl)cc2)cc1	CYP2C19 inhib 96.6, CYP2C9 inh 88.2
CCOC(=O)c1nnn(CC(=O)Nc2cc(Cl)ccc2C)c1C(=O)OCC	none
CCc1nc2sc3ccccc3c(=O)c2c(=O)n1CCOC	none
COCCSc1nnc(NS(=O)(=O)c2ccc(C)cc2)s1	none (no result: CYP2C19 inhib, CYP2C19 activ, F-actin modifier, CYP2C9 inh, CYP2C9 activ)
CCCCC(NC(C)=O)c1nc2ccccc2[nH]1 (stereo not drawn)	CYP2C19 inhib 64 (no result: E-sel TNF inh)
COc1cc(NC(=O)C2CCN(S(=O)(=O)c3cnc[nH]3)CC2)cc(OC)c1OC	CYP2C9 inh 72 (no result: F-actin modifier)
Cc1ccc(S(=O)(=O)c2c(N)n(CC3CCOC3)c3nc4ccccc4nc23)cc1 (stereo not drawn)	CYP2C19 inhib 85.5, CYP2C9 inh 81.7
COc1cccc(NC(=O)CSc2nnc(Cc3cccn3C)n2-c2ccc(F)cc2)c1	CYP2C9 inh 84 (no result: E-sel TNF inh)
COC(=O)C1=C(N)Oc2cc(C)n(Cc3ccncc3)c(=O)c2C1c1cccnc1 (stereo not drawn)	none (no result: CYP2C19 inhib, CYP2C19 activ, CYP2C9 inh, CYP2C9 activ)
Cn1c(=O)cc(SCC(=O)Nc2ccc3c(c2)OCO3)c2ccccc21	none (no result: E-sel TNF inh)
Cc1ccc([N+](=O)[O-])cc1-c1ccc(/C=C(\C#N)c2[nH]nc(N)c2C#N)o1	none (no result: CYP2C19 inhib, CYP2C19 activ, F-actin modifier, CYP2C9 inh, CYP2C9 activ)
COc1ccc(C2(CNC(C)=O)CCCC2)cc1OC	none (no result: E-sel TNF inh)
COc1c(OC(C)=O)ccc(/C=C/c2ccc3ccccc3n2)c1[N+](=O)[O-]	CYP2C19 inhib 88.6
COc1cc(C(C(=O)NC2CCCCC2)N(C(=O)Cc2c[nH]c3ccccc23)c2ccc(C)cc2)cc(OC)c1OC (stereo not drawn)	none (no result: CYP2C19 inhib, CYP2C19 activ, F-actin modifier, CYP2C9 inh, CYP2C9 activ)
Cc1nn2c(c1-c1ccc(Cl)cc1)N=C(c1ccco1)CC2c1ccccc1 (stereo not drawn)	CYP2C9 inh 73
COc1ccccc1-n1c(SCC(=O)NC2CCCC2)nc2cccnc21	none
Cc1nc2ccccc2c2c1C(=O)N(Cc1cccnc1)C2=O	CYP2C19 inhib 97.2 (no result: E-sel TNF inh)
COc1cc(C(=O)NC2=NCCS2)ccc1OCc1c(C)noc1C	CYP2C9 inh 60.0 (no result: F-actin modifier)
CCOC(=O)N1CCC(Nc2nc3ccccc3nc2NS(=O)(=O)c2ccc(Cl)cc2)CC1	CYP2C9 inh 95.0
N#CC1=C(N)C(C#N)(C#N)[C@H](c2ccncc2)[C@H]2CN(C(=O)OCc3ccccc3)CC=C12	E-sel TNF inh 96 (no result: CYP2C19 inhib, CYP2C19 activ, F-actin modifier, CYP2C9 inh, CYP2C9 activ)
Cc1cccc(C)c1NC(=O)CSc1nnc(Cc2ccccc2)o1	none (no result: CYP2C19 inhib, CYP2C19 activ, CYP2C9 inh, CYP2C9 activ)
COc1cccc(OC)c1Oc1ccc(C(F)(F)F)cn1	CYP2C19 inhib 66
COc1ccc(NC(=O)COC(=O)C2=COCCO2)cc1OC	none (no result: CYP2C19 inhib, CYP2C19 activ, F-actin modifier, CYP2C9 inh, CYP2C9 activ)
COC(=O)NCC(C)OC(=O)Nc1ccc(Cl)cc1 (stereo not drawn)	none (no result: CYP2C19 inhib, CYP2C19 activ, F-actin modifier, CYP2C9 inh, CYP2C9 activ)
CCCCn1nnnc1NCc1ccc(OC)c(OC)c1	none
CN(C)S(=O)(=O)c1ccc(C(=O)Nc2ccc(CCC(=O)N3CCCC3)cc2)cc1	CYP2C9 inh 59
CC(=O)NC(CCS(C)(=O)=O)C(=O)Nc1ccccc1Cl (stereo not drawn)	none (no result: E-sel TNF inh)
Cc1ccccc1-c1noc(C23CC4CC(CC(C4)C2)C3)n1	none
COc1ccc(-c2noc(CCC(=O)N3CCC(C)CC3)n2)cc1	none
Cc1ncoc1C(=O)Nc1ccccc1C(N)=O	none
O=C(c1cccc(F)c1)N1CCCC(C(=O)N2CCCC2)C1 (stereo not drawn)	none (no result: E-sel TNF inh)
C=CCn1c(CNC(=O)c2cccs2)nnc1SCC(=O)c1ccc(Br)cc1	CYP2C9 inh 60.7
Cc1cc([N+](=O)[O-])c(C(C)(C)C)cc1N	CYP2C19 inhib 89
Cc1cc(Cl)ccc1OCCCC(=O)NCC1CCCO1 (stereo not drawn)	CYP2C9 activ 2.3
CCc1ccc(C(=O)Cn2ncc(Cl)c(Cl)c2=O)cc1	none
CCCN1Cc2cccc(C(=O)N3CCN(c4cc(Cl)ccc4C)CC3)c2C1=O	CYP2C19 inhib 89, CYP2C9 inh 96
COc1ccnc(Oc2ccc(F)cc2)c1C(=O)N/C=N/OCc1ccc(F)cc1	CYP2C19 inhib 64
COC(=O)NCc1ccc(CNC(=O)OC)cc1	none
CCOc1ccc(C2c3c(oc4ccccc4c3=O)C(=O)N2c2ccc(C)cn2)cc1OC (stereo not drawn)	CYP2C9 inh 82 (no result: F-actin modifier)
CCOC(=O)c1cnc(SCc2nc(N)nc(Nc3ccccc3OC)n2)nc1N	CYP2C9 inh 60 (no result: E-sel TNF inh)
COC(=O)c1cn(-c2ccc(F)cc2)c(=O)c2ccccc12	none (no result: CYP2C19 inhib, CYP2C19 activ, F-actin modifier, CYP2C9 inh, CYP2C9 activ)
COc1cc(NC(=O)c2ccc(-c3ccc(Br)cc3)o2)ccc1NC(=O)C(C)C	CYP2C19 inhib 54
Cc1nc2c(cnn2-c2ccccc2Cl)c(=O)n1-c1ccc(N2CCC(C)CC2)cc1	CYP2C19 inhib 72 (no result: E-sel TNF inh)
COc1ccc(-n2c(C)cc(SC)c(C(C)=O)c2=S)cc1	none
O=C(Cn1nnc2ccccc2c1=O)N1CCOCC1	none (no result: CYP2C19 inhib, CYP2C19 activ, F-actin modifier, CYP2C9 inh, CYP2C9 activ)
COc1ccc(S(=O)(=O)CCC(=O)NCCc2ccc(C)cc2)cc1	CYP2C19 inhib 57, CYP2C9 inh 75
Cc1ccc2c(c1)N(CCCC(=O)NCc1ccc3c(c1)OCO3)C(=O)CO2	none (no result: CYP2C19 inhib, CYP2C19 activ, F-actin modifier, CYP2C9 inh, CYP2C9 activ)
COc1ccc(C(=O)NC(Nc2ccc(C)cc2)C(Cl)(Cl)Cl)cc1 (stereo not drawn)	none (no result: CYP2C19 inhib, CYP2C19 activ, F-actin modifier, CYP2C9 inh, CYP2C9 activ)
CCOc1ccc(S(=O)(=O)Nc2ccccc2SC)c2cccnc12	CYP2C9 inh 71 (no result: E-sel TNF inh, F-actin modifier)
CCCC(=O)NNC(=O)CCC(=O)NCc1ccccc1	none
CCN(CC)CC#CCC(O)(c1ccccc1)c1ccccc1	none (no result: CYP2C19 inhib, CYP2C19 activ, F-actin modifier, CYP2C9 inh, CYP2C9 activ)
COc1ccc(S(=O)(=O)N2CCCCCC2)cc1C(=O)OCC(=O)NCC(C)C	none
Cc1cccc2cc(CN(CCCO)C(=O)Nc3cccc(Cl)c3)c(=O)[nH]c12	CYP2C19 inhib 71, CYP2C9 inh 81 (no result: E-sel TNF inh)
O=C(c1ccc2c(=O)n(Cc3ccco3)c(=S)[nH]c2c1)N1CCN(Cc2ccccc2)CC1	CYP2C19 inhib 57, CYP2C9 inh 70
COc1ccc(CNc2nc3nc(C)cc(C)n3n2)cc1OC	none
O=C(CN(C(=O)CSc1nc2ccccc2o1)c1ccccc1F)NC1CCCCC1	none (no result: CYP2C19 inhib, CYP2C19 activ, F-actin modifier, CYP2C9 inh, CYP2C9 activ)
c1ccc(NC2=NCCCCS2)cc1	E-sel TNF inh 54.2 (no result: CYP2C19 inhib, CYP2C19 activ, CYP2C9 inh, CYP2C9 activ)
COc1ccc(C(OC(=O)c2ccco2)C(=O)NCC2CCCO2)cc1 (stereo not drawn)	none (no result: E-sel TNF inh)
CCCCCN1C2=NCCN2c2ccccc21	none (no result: CYP2C19 inhib, CYP2C19 activ, CYP2C9 inh, CYP2C9 activ)
Cc1ccc2c(c1)N(CCC(=O)NCc1ccccn1)C(=O)CO2	CYP2C19 inhib 55.0 (no result: E-sel TNF inh)
Cn1c(-c2ccc(Cl)cc2)cnc1NCc1cc2c(cc1[N+](=O)[O-])OCO2	none (no result: CYP2C19 inhib, CYP2C19 activ, F-actin modifier, CYP2C9 inh, CYP2C9 activ)
Cn1ccnc1SCC(=O)Nc1ccc(Oc2ccccc2)cc1	CYP2C19 inhib 88, CYP2C9 inh 71
COc1ccc(C(=O)/C=C2\NCC3c4ccccc4CCN3C2=O)cc1 (stereo not drawn)	none
Cc1noc(NS(=O)(=O)c2ccc(NC(=O)CC34CC5CC(CC(Br)(C5)C3)C4)cc2)c1C	none
CCOC(=O)CN(C(=O)Cn1nnc(-c2ccc(C)cc2)n1)C(CC)C(=O)NC1CCCC1 (stereo not drawn)	none (no result: E-sel TNF inh)
O=C(NNc1ncccc1Cl)c1c(Cl)cccc1Cl	none (no result: CYP2C19 inhib, CYP2C19 activ, F-actin modifier, CYP2C9 inh, CYP2C9 activ)
Cc1cc(C(=O)CSc2nnc(-c3ccccc3)n2C)c(C)n1C	CYP2C19 inhib 78.2

Compound activity from PubChem BioAssay.
